Results on nine compounds are retold here after PubChem BioAssay (Tox21).

Molecules are shown by their SMILES. Unmarked numbers belong to inactive results. Inconclusive results are not listed. Calls of active or inactive are those of the source. Unless noted, calls come from the whole dose curve; as a rule, active = well fitted curve in the direction sought with a large enough effect in the repeat runs; inconclusive = weak or mixed curves; inactive = no such curve, though single readings can be large; an effect the other way counts as inactive or inconclusive.

Test [1] can be described thus: qHTS assay to identify small molecule antagonists of the estrogen related receptor (ERR) signaling pathway from Tox21 library - cell viability counter screen (AID 1224834). Note: nearly all actives have a fitted effect of over 30% in size. The procedure, abridged:
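CellTiter-Fluor fluorescence, read after 30 min at 37 C, measures viability of ERR cells. Cells plated at 2,000/well and incubated 6 h before pin-tool compound addition, then exposed 17.5 hours at 37 C.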
A general note: In qHTS, concentration-response curves come from the screen itself.

For test [2], the target named is Luciferin 4-monooxygenase (Photinus pyralis) (UniProt P08659). In words: qHTS assay to identify small molecule inhibitors of firefly luciferase (AID 1224835). Note: nearly all actives have a fitted effect of over 25% in size. Note: potency is the fitted concentration of half-maximal effect. In outline:
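Biochemical qHTS: compounds run as interplate titrations against purified firefly enzyme, with D-luciferin and ATP each at its KM concentration. Light output recorded by CCD imaging.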

A short description of test [3]: qHTS assay to identify small molecule agonists of the constitutive androstane receptor (CAR) signaling pathway - cell viability counter screen (AID 1224836). Note: nearly all actives have a fitted effect of over 45% in size. The procedure, abridged:
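Multiplexed viability check: HepG2-CYP2B6-hCAR cells, 15-point compound dosing, 0.75 uM PK11195 final, 23 h at 37 C, CellTiter-Fluor fluorescence.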

Test [4] is described as follows: qHTS assay to identify small molecule antagonists of the constitutive androstane receptor (CAR) signaling pathway - cell viability counter screen (AID 1224837). Note: nearly all actives have a fitted effect of over 45% in size. In outline:
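Cytotoxicity counter-screen: CellTiter-Fluor fluorescence after 23 h compound exposure (15-point qHTS) in double-stable HepG2-CYP2B6-hCAR cells, with 50 nM CITCO added.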

The target of test [5] is Nuclear receptor subfamily 1 group I member 3 (Homo sapiens) (UniProt Q14994). The test is described as follows: qHTS assay to identify small molecule antagonists of the constitutive androstane receptor (CAR) signaling pathway (AID 1224838).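 Note: HepG2 cells stably expressing hCAR with CYP2B6 luciferase reporter stimulated by CITCO; nearly all actives have a fitted effect of over 40% in size.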 Note: potency is the fitted concentration of half-maximal effect. The procedure, abridged: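 Antagonism measured as luciferase signal (ONE-Glo, 30 min, room temperature) in CAR-stimulated cells: HepG2-CYP2B6-hCAR double-stable line exposed 24 hr at 37 C to compound in a 15-point series plus 50 nM CITCO.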

Test [6] has the same target. In words: qHTS assay to identify small molecule agonists of the constitutive androstane receptor (CAR) signaling pathway (AID 1224839).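 For activation: HepG2 cells stably carrying human CAR and a CYP2B6 luciferase reporter.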 Note: nearly all actives have a fitted effect of over 15% in size. Note: potency is the fitted concentration of half-maximal effect. In outline: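 Using human hepatoma HepG2 cells engineered with hCAR and a CYP2B6-2.2kb reporter, 15-concentration compound series were incubated 24 h alongside PK11195 at 0.75 uM final, with luminescence quantified afterwards.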
Test [7] can be described thus: qHTS assay to identify small molecule antagonists of the estrogen related receptor signaling pathway with the pleiotropic PPARgamma coactivator (PGC) from Tox21 10K library - cell viability counter screen (AID 1224840; active = well fitted cell-killing curve with a large enough effect in the repeat runs, not every such curve was filed as active; note: nearly all actives have a fitted effect of over 40% in size). The procedure, abridged: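 Counter-screen for cytotoxicity: after 17.5 h compound exposure at 37 C, CellTiter-Fluor reagent added to PGC/ERR cells for 30 min and fluorescence read. Cells were seeded at 2,000 per well 6 h before dosing.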

Test [8] addresses Thyrotropin receptor (Homo sapiens) (UniProt P16473). In words: qHTS assay to identify small molecule agonists of the thyroid stimulating hormone receptor (TSHR) signaling pathway (AID 1224843; calls by dose curve; note: nearly all actives have a fitted effect of over 45% in size). In outline: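 HEK293/TSHR, 800 cells/well; cpd 30 min RT; add cAMP-d2 + anti-cAMP-cryptate, 1 h RT; fluorescence read on plate reader. 15-pt titration, n=3.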
A short description of test [9]: qHTS assay to identify small molecule agonists of the hypoxia (HIF-1) signaling pathway - cell viability counter screen (AID 1224844; calls by dose curve; note: nearly all actives have a fitted effect of over 50% in size; note: potency is the fitted concentration of half-maximal effect). The procedure, abridged: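 Cytotoxicity measured by CellTiter-Glo ATP luminescence in the wells also read for beta-lactamase signal. Cells were HRE-bla ME-180 (2,000/well, 0.5% dialyzed FBS), exposed to compounds for 17 h at 37C.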

Test [10] can be described thus: qHTS assay to identify small molecule agonists of H2AX (AID 1224845; active = well fitted activation curve with a large enough effect in the signal ratio in the repeat runs, not every such curve was filed as active; the % refers to the signal ratio). The procedure, abridged: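 Wild-type CHO-K1 cells, plated overnight, exposed 3hr at 37C to 15 concentrations (0.76% DMSO final). Lysed, then HTRF anti-pH2AX (S139) cryptate and anti-H2AX-d2 antibodies, 24 hr room temperature; 665/620 nm emission read.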
Test [11] is described as follows: qHTS assay to identify small molecule agonists of the hypoxia (HIF-1) signaling pathway (AID 1224846; active = well fitted activation curve with a large enough effect in the signal ratio in the repeat runs, not every such curve was filed as active; the % refers to the signal ratio). In outline:
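Compounds added to ME-180 cells carrying hypoxia-response-element beta-lactamase reporter (0.5% dialyzed FBS, 5 h preplating), 17 h at 37C; agonist activity detected by CCF4-AM B/G FRET read-out.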

Test [12] in a line: qHTS assay to identify small molecule agonists of H2AX - cell viability counter screen (AID 1224847; calls by dose curve; note: top concentration of the series differs between compounds; nearly all actives have a fitted effect of over 30% in size). The procedure, abridged:
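After overnight plating of 1000 CHO-K1 cells per well, a 15-concentration compound series was applied for 3 hr at 37C. Luminescence from CellTiter-Glo, read following 30 min at room temperature, reflected cell viability.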

Test [13] is described as follows: qHTS RealTime-Glo MT Cell Viability Assay in HepG2 cells - 24 hour (AID 1224867). Note: nearly all actives have a fitted effect of over 50% in size. In outline: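 Luminescence read-out: viable HepG2 cells reduce a prosubstrate to a NanoLuc substrate, giving a signal proportional to live cell number. Reads taken at 0, 8, 16, 24, 32 and 40 h of compound exposure at 37 C.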
The nature of test [14]: qHTS RealTime-Glo MT Cell Viability Assay in HEK293 cells - 32 hour (AID 1224868). Note: nearly all actives have a fitted effect of over 50% in size. Note: potency is the fitted concentration of half-maximal effect. In outline:
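Nonlytic real-time viability readout: viable cells convert prosubstrate to NanoLuc substrate, giving luminescence proportional to live cell number. HEK293, 600 cells/well, compound added after 5 h, continuous culture at 37 C.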

Test [15] can be described thus: A CellTox Green Cytotoxicity Assay to monitor cytotoxicity in HEK293 cells - 0 hour (AID 1224869). Note: nearly all actives have a fitted effect of over 50% in size. The procedure, abridged: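 Fluorescence from a DNA-binding dye excluded by viable cells was measured repeatedly in the same HEK293 wells (600 cells/well) during continuous compound exposure at 37 C. Each assay gives one read point: 0, 8, 16, 24, 32 or 40 h.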
Test [16] is described as follows: qHTS assay to identify small molecule agonists of the estrogen related receptor signaling pathway with the pleiotropic PPARgamma coactivator (PGC) from Tox21 10K library (AID 1224842). Note: nearly all actives have a fitted effect of over 15% in size. In outline: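 PGC/ERR reporter cell line, 2,000 cells per well, incubated 6 h at 37 C before 23 nL compound in DMSO was added. After 18 h at 37 C, One-Glo luminescence read following 30 min at room temperature.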

A short description of test [17]: qHTS assay to identify small molecule agonists of the estrogen related receptor (ERR) signaling pathway from Tox21 library (AID 1224849; calls by dose curve; note: nearly all actives have a fitted effect of over 15% in size). The conditions noted are these: ERR reporter cell line, ONE-Glo luciferase, 18 h; at 92.4 µM (top of the series) unless noted. The procedure, abridged:
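Luminescent agonist read-out (One-Glo, 30-minute room-temperature incubation) following 18-hour compound treatment at 37 C of the ERR cell line, which had been plated 6 hours before dosing.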
% is set by controls: 0 for no effect and ±100 for the full control effect.

Nuclear receptor subfamily 1 group I member 3 (Homo sapiens), sequence (Q14994 whole entry, looked up): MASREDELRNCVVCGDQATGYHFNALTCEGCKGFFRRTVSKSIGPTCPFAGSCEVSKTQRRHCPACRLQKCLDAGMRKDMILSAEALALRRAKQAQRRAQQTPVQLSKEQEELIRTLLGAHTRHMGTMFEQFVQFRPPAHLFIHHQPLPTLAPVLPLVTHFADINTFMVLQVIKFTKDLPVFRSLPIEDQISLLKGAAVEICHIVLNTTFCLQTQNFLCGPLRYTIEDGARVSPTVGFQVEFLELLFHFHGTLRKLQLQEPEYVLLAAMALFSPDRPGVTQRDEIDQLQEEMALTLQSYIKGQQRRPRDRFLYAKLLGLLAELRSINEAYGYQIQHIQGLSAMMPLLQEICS
Thyrotropin receptor (Homo sapiens), sequence (P16473 whole entry, looked up): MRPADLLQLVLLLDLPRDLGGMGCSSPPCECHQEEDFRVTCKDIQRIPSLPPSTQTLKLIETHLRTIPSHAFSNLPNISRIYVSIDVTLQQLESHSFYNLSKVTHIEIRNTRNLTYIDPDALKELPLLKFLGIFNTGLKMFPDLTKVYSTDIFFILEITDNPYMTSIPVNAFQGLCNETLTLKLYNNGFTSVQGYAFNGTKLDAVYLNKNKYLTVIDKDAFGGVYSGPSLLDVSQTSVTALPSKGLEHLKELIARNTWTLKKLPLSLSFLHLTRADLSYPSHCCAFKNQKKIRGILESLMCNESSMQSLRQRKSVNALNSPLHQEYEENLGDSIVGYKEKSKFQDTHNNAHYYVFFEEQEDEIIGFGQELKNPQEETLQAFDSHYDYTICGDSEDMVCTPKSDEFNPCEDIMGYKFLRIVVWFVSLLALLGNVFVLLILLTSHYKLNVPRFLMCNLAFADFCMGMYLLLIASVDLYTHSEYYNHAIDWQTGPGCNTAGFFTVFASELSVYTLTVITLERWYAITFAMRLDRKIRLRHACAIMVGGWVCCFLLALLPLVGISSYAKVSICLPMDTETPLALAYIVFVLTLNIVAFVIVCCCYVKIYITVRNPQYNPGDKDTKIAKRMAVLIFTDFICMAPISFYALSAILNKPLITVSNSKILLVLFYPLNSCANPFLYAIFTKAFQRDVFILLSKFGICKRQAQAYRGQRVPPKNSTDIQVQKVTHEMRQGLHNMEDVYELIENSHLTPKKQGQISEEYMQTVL
Luciferin 4-monooxygenase (Photinus pyralis), sequence (P08659 whole entry, looked up): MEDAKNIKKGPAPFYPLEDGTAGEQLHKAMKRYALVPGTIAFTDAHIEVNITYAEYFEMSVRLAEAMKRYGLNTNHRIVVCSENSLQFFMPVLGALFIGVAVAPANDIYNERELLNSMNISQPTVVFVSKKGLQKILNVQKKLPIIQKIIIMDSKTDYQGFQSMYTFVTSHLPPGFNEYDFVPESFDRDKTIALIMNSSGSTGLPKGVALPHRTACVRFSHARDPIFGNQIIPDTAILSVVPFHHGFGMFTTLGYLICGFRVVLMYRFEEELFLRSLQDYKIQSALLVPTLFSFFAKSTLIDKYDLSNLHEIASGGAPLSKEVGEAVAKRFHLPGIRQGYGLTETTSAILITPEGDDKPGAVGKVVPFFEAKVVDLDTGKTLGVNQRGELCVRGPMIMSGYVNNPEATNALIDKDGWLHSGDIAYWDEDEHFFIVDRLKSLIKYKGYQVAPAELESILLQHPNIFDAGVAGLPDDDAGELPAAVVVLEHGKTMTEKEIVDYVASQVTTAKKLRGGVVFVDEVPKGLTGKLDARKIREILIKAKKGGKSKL

Consider `CCCCOC(=O)CCS`, for which the Potency result in [1], in test [2], in test [3], in test [4], in [6] and in test [7] was “inactive” each time. For the same compound, the Potency result in [8], in [9], in test [10], in [12], in test [13] and in test [14] was “inactive” throughout. Besides, the Potency entry in test [15] is “inactive”. In addition, the Potency in test [5] is 24.3 µM (active). The compound was called inactive in test [11].

In the case of `CC(C)c1nnc2ccc(-c3ocnc3-c3cc(F)ccc3F)cn12`, the Potency result in test [1], in test [2], in test [3], in test [4], in [5] and in test [7] was “inactive” in each case. In addition, the Potency entry in test [16], in [8], in [9], in test [13] and in test [15] was “inactive” in each case. In addition, the results for the Potency in [6] and in test [14] were 48.6 µM (active) and 21.9 µM (active), respectively. Also, the result in test [11] was inactive. Besides, the activity change, positive = activation in test [17] is -31.4%.

Take `CCCCC(CC)COC(=O)COc1ccc(Cl)cc1C` (stereo unspecified): the Potency entry in test [1], in test [2], in test [3], in [4], in test [5] and in test [6] was “inactive” in each case. For the same compound, the Potency result in test [7], in test [8], in test [9], in test [10], in test [12] and in test [13] was “inactive” in each case. Moreover, the Potency entry in test [14] and in test [15] was “inactive” throughout. Further, the call in [11] was inactive.

As to `CCC(C)(C)C1CCC(O)CC1` (stereo unspecified), the Potency result in test [1], in test [3], in test [4], in test [5], in test [6] and in [7] was “inactive” throughout. The Potency result in test [8], in [9], in test [10], in test [13] and in test [14] was “inactive” each time. Moreover, the Potency in [2] is 79.6 µM (active).

In the case of `OCCSc1ccccc1`, the Potency entry in [1], in test [2], in test [3], in [4], in [5] and in [6] was “inactive” in each case. The Potency result in [7], in test [8], in [10], in test [12], in test [13] and in test [14] was “inactive” in each case. For the same compound, the Potency entry in test [15] was “inactive”. The Potency in [9] was 21.9 µM (active).

As for `CC(=N\O)/C(C)=N/O`, the Potency entry in [1], in [2], in test [3], in test [4], in [5] and in [6] was “inactive” each time. Besides, the Potency entry in test [7], in [8], in [9], in test [10], in [12] and in test [13] was “inactive” each time. The Potency entry in test [14] and in test [15] was “inactive” throughout.

Regarding `Fc1c(F)c(F)c(Br)c(F)c1F`, the Potency entry in test [1], in [2], in test [3], in [4], in test [5] and in [6] was “inactive” throughout. The Potency entry in test [7], in test [8], in test [9], in [10], in test [12] and in test [13] was “inactive” in each case. Also, the Potency entry in test [14] and in [15] was “inactive” each time. In addition, the call in [11] was inactive.

For `CC(C)(C)C(=O)C(Oc1ccc(Cl)cc1)n1ccnc1` (stereo unspecified), the Potency entry in [1], in test [2], in [3], in test [4], in test [5] and in test [6] was “inactive” each time. The Potency entry in test [7], in test [16], in test [10] and in [13] was “inactive” throughout. Further, the call in test [11] was inactive. Moreover, the activity change, positive = activation in [17] was -21.7% [at 42.5 µM].

In the case of `CCCCN(CCCC)CCCOC(=O)c1ccc(N)cc1`, the Potency entry in test [1], in [2], in test [3], in test [4], in [5] and in test [7] was “inactive” in each case. Moreover, the Potency entry in test [8], in [9], in test [10], in test [12], in [13] and in test [14] was “inactive” throughout. In [15], the Potency entry was “inactive”. Further, the Potency in test [6] is 26.6 µM (active).
